Source: PubChem BioAssay (NCATS)
Several values for one entry are separate records, joined by “and”; a condition that tells them apart may be missing. Identical values can stand only once. Records with an inconclusive call do not appear. Entries that show only a call come without a potency. Activity calls are given as the source filed them. Unless noted, calls come from the whole dose curve.

Columns and labels:
[1] = biological target: Estrogen receptor (Homo sapiens) (UniProt P03372); assay: qHTS assay for small molecule agonists of estrogen receptor alpha signaling (AID 588514); settings: ER-alpha-UAS-bla HEK293, beta-lactamase ratio, 18 h; series mostly up to 76.8 µM; note: nearly all actives have a fitted effect of over 70% in size
How it was run: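 Reporter-gene assay. […] controls beta-lactamase in HEK 293 GripTite cells; after 18 hrs with compound, CCF4 substrate is added for 2 hrs and fluorescence is read.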

[2] = biological target: Bile acid receptor (Homo sapiens) (UniProt Q96RI1); assay: qHTS assay for small molecule antagonists of farnesoid X receptor signaling (AID 588526); settings: HEK293T FXR-UAS-bla, beta-lactamase ratio, antagonist mode; series mostly up to 76.7 µM; note: potency is the fitted concentration of half-maximal effect
How it was run: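 Concentration-response titrations were fitted to the Hill equation for half-maximal inhibition and maximal response, with data normalised to 50 uM chenodeoxycholic acid and DMSO control wells. Cells: FXR-UAS-bla HEK293T, dialyzed FBS.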

[3] = biological target: Bile acid receptor (Homo sapiens) (UniProt Q96RI1); assay: qHTS assay for small molecule agonists of farnesoid X receptor signaling (AID 588527); settings: HEK293T FXR-UAS-bla, beta-lactamase ratio, 16 h; activation: stronger effect = higher value
How it was run: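 Quantitative HTS used FXR-UAS-bla HEK293T cells with 16 h compound incubation at 37 C. EC50 values came from concentration-response curves normalized to chenodeoxycholic acid.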

[4] = biological target: Peroxisome proliferator-activated receptor delta (Homo sapiens) (UniProt Q03181); assay: qHTS assay for small molecule antagonists of peroxisome proliferator-activated receptor delta signaling (AID 588535; active = well fitted inhibition curve with a large enough effect in the signal ratio, with a control signal flat, not every such curve was filed as active; the % refers to the signal ratio); settings: HEK293T PPARd-UAS-bla, beta-lactamase FRET ratio, 18 h; series mostly up to 76.7 µM
How it was run: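 GeneBLAzer PPAR-delta-UAS-bla HEK293T cells in medium with 2% charcoal/dextran FBS were preincubated 5 hrs at 37 C, then given compounds, incubated 18 hrs at 37 C, and read by CCF4 beta-lactamase fluorescence; IC50 from Hill fits.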

[5] = biological target: Peroxisome proliferator-activated receptor gamma (Homo sapiens) (UniProt P37231); assay: qHTS assay for small molecule agonists of peroxisome proliferator-activated receptor gamma signaling (AID 588536; active = well fitted curve in the direction sought with a large enough effect in the signal ratio, with a control signal flat, not every such curve was filed as active; the % refers to the signal ratio; note: potency is the fitted concentration of half-maximal effect); settings: HEK293 PPARg-UAS-bla, beta-lactamase ratio, 16 h; series mostly up to 76.7 µM
How it was run: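 HEK293 UAS-bla reporter line, 1% charcoal/dextran FBS; titration, 16 h, 37 C; CCF4 loading 2 h RT; fluorescence 460/530 nm. Normalized to rosiglitazone 2 uM = 100%, DMSO = 0%.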

[6] = qHTS assay for small molecule agonists of retinoid X receptor alpha signaling (AID 588544); settings: HEK293T RXRa-UAS-bla, beta-lactamase reporter, 18 h; 530 nm emission
[7] = qHTS assay for small molecule agonists of the antioxidant response element (ARE) signaling pathway (AID 651741; active = well fitted activation curve with a large enough effect in the signal ratio; the % refers to the signal ratio; note: potency is the fitted concentration of half-maximal effect); settings: HepG2 ARE-bla reporter, beta-lactamase FRET ratio, 16 h; series mostly up to 96 µM
How it was run: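 ARE-bla HepG2 cells (beta-lactamase reporter under ARE control) were plated at 2,000 cells/well, preincubated 5 h at 37 C/5% CO2, then treated with DMSO-dissolved compounds for 16 h at 37 C; LiveBLAzer B/G FRET substrate added, fluorescence read after 2 h at room temperature.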

[8] = biological target: Peroxisome proliferator-activated receptor gamma (Homo sapiens) (UniProt P37231); assay: qHTS assay for small molecule antagonists of peroxisome proliferator-activated receptor gamma signaling (AID 588537; active = well fitted inhibition curve with a large enough effect in the signal ratio, with a control signal flat, not every such curve was filed as active; the % refers to the signal ratio;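 note: reporter cells co-stimulated with 50 nM rosiglitazone agonist during compound treatment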); settings: HEK293 PPARg-UAS-bla, beta-lactamase ratio, antagonist mode; series mostly up to 76.8 µM
How it was run: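 PPAR-gamma-UAS-bla HEK293 cells (3000/well, 1% charcoal/dextran-stripped FBS) were preincubated 6-6.5 h at 37 C, given titrated compounds, then stimulated with 50 nM rosiglitazone for 16 h. Beta-lactamase activity was read with CCF4 dye; IC50 came from Hill fits.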

[9] = qHTS assay for small molecule activators of the human pregnane X receptor (PXR) signaling pathway (AID 720659; call rule not given here); settings: DPX-2 HepG2 CYP3A4-luciferase, 24 h; series mostly up to 92.3 µM
[10] = biological target: Androgen receptor (Homo sapiens) (UniProt P10275); assay: qHTS assay for small molecule agonists of androgen receptor signaling (AID 588515; active = well fitted curve in the direction sought with a large enough effect in the signal ratio, with a control signal flat; the % refers to the signal ratio); settings: AR-UAS-bla HEK293, beta-lactamase ratio, agonist 16 h; stronger effect = higher value
How it was run: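 EC50 and efficacy came from Hill fits of titrations (up to 92 uM) normalized to 30 nM R1881 as 100% and DMSO as 0%. Compound exposure was 16 h at 37 C on AR-UAS-bla HEK293 cells, with a 405/460/530 nm CCF4 fluorescence read.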

[11] = biological target: Androgen receptor (Homo sapiens) (UniProt P10275); assay: qHTS assay for small molecule antagonists of androgen receptor signaling (AID 588516; active = well fitted curve in the direction sought with a large enough effect in the signal ratio, with a control signal flat, not every such curve was filed as active; the % refers to the signal ratio); settings: AR-UAS-bla HEK293, beta-lactamase ratio, antagonist mode, 16 h; series mostly up to 76.8 µM
How it was run: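 Compounds tested in titration against 10 nM R1881 in AR-responsive bla reporter HEK 293 cells; CCF4 fluorescence (460/530 nm) after 16 h exposure gave IC50 and efficacy.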

Chain of Peroxisome proliferator-activated receptor gamma (Homo sapiens) (P37231 whole entry, looked up): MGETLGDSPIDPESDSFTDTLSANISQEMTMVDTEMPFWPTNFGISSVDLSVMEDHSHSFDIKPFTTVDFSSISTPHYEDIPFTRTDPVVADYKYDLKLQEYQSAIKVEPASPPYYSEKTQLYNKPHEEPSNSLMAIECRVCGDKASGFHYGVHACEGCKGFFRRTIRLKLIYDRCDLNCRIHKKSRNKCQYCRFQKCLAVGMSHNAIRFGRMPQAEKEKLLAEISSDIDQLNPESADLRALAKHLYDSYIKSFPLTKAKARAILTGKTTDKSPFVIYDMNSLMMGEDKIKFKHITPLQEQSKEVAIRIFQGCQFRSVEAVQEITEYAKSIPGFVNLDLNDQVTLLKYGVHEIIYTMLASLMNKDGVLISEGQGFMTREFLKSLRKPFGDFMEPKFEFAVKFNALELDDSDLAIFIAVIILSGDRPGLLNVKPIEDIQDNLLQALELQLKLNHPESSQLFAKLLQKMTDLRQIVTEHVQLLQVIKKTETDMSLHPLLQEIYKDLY
Chain of Androgen receptor (Homo sapiens) (P10275 whole entry, looked up): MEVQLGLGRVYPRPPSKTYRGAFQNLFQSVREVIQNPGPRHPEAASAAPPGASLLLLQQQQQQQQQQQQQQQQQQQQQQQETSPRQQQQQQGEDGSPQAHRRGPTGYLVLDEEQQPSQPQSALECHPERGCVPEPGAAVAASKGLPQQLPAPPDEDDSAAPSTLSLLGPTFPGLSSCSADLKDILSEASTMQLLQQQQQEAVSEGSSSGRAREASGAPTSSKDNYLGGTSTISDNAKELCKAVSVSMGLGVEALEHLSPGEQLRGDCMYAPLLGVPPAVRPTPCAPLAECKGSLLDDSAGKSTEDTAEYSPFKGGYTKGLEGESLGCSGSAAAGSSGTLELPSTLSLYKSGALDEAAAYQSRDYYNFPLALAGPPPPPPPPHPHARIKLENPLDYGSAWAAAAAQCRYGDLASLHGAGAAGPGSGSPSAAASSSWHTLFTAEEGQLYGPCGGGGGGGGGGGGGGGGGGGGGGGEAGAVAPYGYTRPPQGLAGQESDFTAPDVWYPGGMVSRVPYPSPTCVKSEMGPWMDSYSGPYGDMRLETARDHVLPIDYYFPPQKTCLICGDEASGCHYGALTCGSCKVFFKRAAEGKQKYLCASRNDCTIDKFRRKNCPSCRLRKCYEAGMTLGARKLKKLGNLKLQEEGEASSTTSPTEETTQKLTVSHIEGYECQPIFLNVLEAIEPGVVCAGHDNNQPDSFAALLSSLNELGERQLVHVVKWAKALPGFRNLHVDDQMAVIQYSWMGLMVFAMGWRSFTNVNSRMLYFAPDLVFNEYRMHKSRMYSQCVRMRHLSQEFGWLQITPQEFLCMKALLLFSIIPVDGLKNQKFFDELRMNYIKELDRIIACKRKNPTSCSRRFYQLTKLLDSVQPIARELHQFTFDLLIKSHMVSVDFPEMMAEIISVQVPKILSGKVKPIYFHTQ
Chain of Bile acid receptor (Homo sapiens) (Q96RI1 whole entry, looked up): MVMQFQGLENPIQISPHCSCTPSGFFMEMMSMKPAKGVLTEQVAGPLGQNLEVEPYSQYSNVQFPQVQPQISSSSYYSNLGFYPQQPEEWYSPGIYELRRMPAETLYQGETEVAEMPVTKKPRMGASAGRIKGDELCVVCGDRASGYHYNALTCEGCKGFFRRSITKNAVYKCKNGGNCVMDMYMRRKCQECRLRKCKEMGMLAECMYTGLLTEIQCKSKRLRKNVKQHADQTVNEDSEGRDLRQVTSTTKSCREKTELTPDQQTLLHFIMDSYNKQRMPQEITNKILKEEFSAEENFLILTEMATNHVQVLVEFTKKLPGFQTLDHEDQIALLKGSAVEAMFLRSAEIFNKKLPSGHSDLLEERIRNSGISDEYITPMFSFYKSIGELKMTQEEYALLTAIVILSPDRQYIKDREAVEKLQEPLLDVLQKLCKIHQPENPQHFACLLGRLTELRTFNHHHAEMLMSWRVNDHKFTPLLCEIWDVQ
Chain of Estrogen receptor (Homo sapiens) (P03372 whole entry, looked up): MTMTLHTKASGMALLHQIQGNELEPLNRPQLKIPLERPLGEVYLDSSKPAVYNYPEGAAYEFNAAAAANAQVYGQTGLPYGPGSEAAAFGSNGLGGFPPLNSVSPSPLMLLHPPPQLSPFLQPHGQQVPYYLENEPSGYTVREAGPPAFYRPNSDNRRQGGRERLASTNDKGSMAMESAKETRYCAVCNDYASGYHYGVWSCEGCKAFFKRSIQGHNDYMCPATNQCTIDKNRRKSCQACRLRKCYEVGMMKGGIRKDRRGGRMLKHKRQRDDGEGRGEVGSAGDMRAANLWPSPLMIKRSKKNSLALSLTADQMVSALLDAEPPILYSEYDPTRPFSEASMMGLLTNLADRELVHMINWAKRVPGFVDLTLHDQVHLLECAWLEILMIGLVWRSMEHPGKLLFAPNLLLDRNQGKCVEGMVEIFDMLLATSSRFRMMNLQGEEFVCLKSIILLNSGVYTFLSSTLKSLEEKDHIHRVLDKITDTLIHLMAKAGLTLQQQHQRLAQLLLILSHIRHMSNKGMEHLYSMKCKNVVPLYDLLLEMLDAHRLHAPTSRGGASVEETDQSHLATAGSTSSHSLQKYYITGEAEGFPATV
Chain of Peroxisome proliferator-activated receptor delta (Homo sapiens) (Q03181 whole entry, looked up): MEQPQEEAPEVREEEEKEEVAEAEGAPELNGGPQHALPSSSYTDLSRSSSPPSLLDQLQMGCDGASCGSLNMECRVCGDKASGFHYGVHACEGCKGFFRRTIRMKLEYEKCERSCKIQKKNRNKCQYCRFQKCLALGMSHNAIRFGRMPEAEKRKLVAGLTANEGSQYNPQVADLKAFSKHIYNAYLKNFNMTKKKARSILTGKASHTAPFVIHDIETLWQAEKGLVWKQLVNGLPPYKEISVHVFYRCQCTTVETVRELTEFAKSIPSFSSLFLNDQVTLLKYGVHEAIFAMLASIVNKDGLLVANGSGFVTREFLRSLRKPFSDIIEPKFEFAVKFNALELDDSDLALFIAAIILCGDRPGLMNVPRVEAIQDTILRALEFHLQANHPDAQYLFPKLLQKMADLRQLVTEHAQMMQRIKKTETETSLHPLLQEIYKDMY

| SMILES | Potency [1] | Potency [2] | activation [3] | Potency [4] | Potency [5] | max response [6] | Potency [7] | Potency [8] | outcome [9] | activation [10] | Potency [11] |
| --- | --- | --- | --- | --- | --- | --- | --- | --- | --- | --- | --- |
| Cc1cccc2sc3nncn3c12 | inactive | inactive | -0.105% (inactive) | inactive | inactive | 0.611% | 2.73 µM (active) | – | – | – | – |
| O=C(O)C(F)(F)C(F)(F)C(F)(F)C(F)(F)C(F)(F)C(F)(F)C(F)(F)C(F)(F)F | inactive | inactive | 3.01% (inactive) and 1.7% (inactive) | inactive | inactive | 1.6% and -25.9% | 24.3 µM (active) | inactive | inactive | – | – |
| CNC(=O)Oc1cccc(N=CN(C)C)c1 | inactive | inactive | -2.76% (inactive) | inactive | – | 1.64% | – | inactive | inactive | – | – |
| [Ga]#[As] | inactive | inactive | – | inactive | inactive | -5.43% | – | inactive | inactive | 2.63% (inactive) | inactive |
| CC(C)N(C(=O)COc1nnc(C(F)(F)F)s1)c1ccc(F)cc1 | inactive | inactive | 0.828% (inactive) | inactive | inactive | – | 48.6 µM (active) | – | – | – | – |
| CCCCOCCOC(C)=O | inactive | inactive | 1.59% (inactive) | inactive | inactive | -13.2% | – | inactive | inactive | – | – |
| Nc1cccc(Cl)c1Cl | inactive | inactive | 2.15% (inactive) | inactive | inactive | -11.4% | inactive | inactive | inactive | – | inactive |
| CCC[CH2][Sn]([Cl])([CH2]CCC)[CH2]CCC | inactive | 35.5 µM (active) | – | – | – | – | 24.3 µM (active) | – | – | – | – |
| CC(C)(C)[C@@H](O)/C(=C\c1ccc(Cl)cc1Cl)n1cncn1 | inactive | 44.7 µM (active) | 0.6% (inactive) | – | – | – | 68.6 µM (active) | – | – | – | – |
| O=C1c2ccccc2C(=O)C1C(=O)C(c1ccccc1)c1ccc(Cl)cc1 (stereo not drawn) | inactive | – | – | inactive | inactive | -4.27% | 54.5 µM (active) | – | – | -4.67% (inactive) | – |
| CCc1cc(C)cc(CC)c1-c1c(OC(=O)C(C)(C)C)n2n(c1=O)CCOCC2 | inactive | inactive | 2.69% (inactive) | inactive | inactive | -12.9% | inactive | inactive | – | – | – |
| O=[N+]([O-])c1ccc(Cl)c([N+](=O)[O-])c1 | inactive | 35.5 µM (active) | 16.6% (inactive) | – | – | – | – | inactive | – | -0.974% (inactive) | – |
| CC(C)C1(C)N=C(c2ncccc2C(=O)O)NC1=O (stereo not drawn) | inactive | inactive | -1.77% (inactive) | – | – | -12.1% | inactive | inactive | inactive | – | – |
| CCCCC(O)(Cn1cncn1)c1ccc(Cl)cc1Cl (stereo not drawn) | inactive | inactive | -2.88% (inactive) | inactive | – | – | – | – | – | -10.4% (inactive) | – |
| Nc1c(Cl)c(F)nc(OCC(=O)O)c1Cl | inactive | – | – | – | – | 5.84% | – | inactive | inactive | 0.917% (inactive) | inactive |
| COP(=O)(OC)OC(Br)C(Cl)(Cl)Br (stereo not drawn) | inactive | inactive | – | inactive | 22.4 µM (active) | – | 24.3 µM (active) | inactive | – | 4.22% (inactive) | – |
| CCSC(=O)N(CC)C1CCCCC1 | inactive | inactive | -3.64% (inactive) | – | inactive | -3.68% | – | inactive | inactive | – | – |
| O=[N+]([O-])Nc1nccn1Cc1ccc(Cl)nc1 | inactive | inactive | – | inactive | – | – | – | inactive | inactive | 20.9% (inactive) | inactive |
| CC(C)=CC1[C@H](C(=O)OCc2cccc(Oc3ccccc3)c2)C1(C)C (stereo partly drawn) | inactive | inactive | -3.66% (inactive) | inactive | – | -6.27% | – | – | – | – | – |
| CNC(=O)O/N=C/C(C)(C)S(C)(=O)=O | inactive | – | – | – | inactive | -16.6% | – | – | inactive | 1.32% (inactive) | – |
| CC(C)Oc1cc(-n2nc(C(C)(C)C)oc2=O)c(Cl)cc1Cl | inactive | – | 1.08% (inactive) | inactive | – | – | 61.1 µM (active) | – | – | -15% (inactive) | – |
| CCOC(=O)C(Cl)Cc1cc(-n2nc(C)n(C(F)F)c2=O)c(F)cc1Cl (stereo not drawn) | inactive | inactive | 1.1% (inactive) | inactive | inactive | 14.3% | 54.5 µM (active) | – | inactive | – | – |
| CC(C)(C)C(O)/C(=C\c1ccc(Cl)cc1Cl)n1cncn1 (stereo not drawn) | inactive | – | 1.69% (inactive) | – | – | – | – | – | – | – | – |
| ClC1=C(Cl)[C@@]2(Cl)[C@H]3C[C@@H](Cl)[C@H](Cl)[C@H]3[C@@]1(Cl)C2(Cl)Cl | – | – | -1.23% (inactive) | – | – | – | 24.3 µM (active) | – | – | -0.104% (inactive) | inactive |
| O=C(Nc1ccccc1)Nc1ccnc(Cl)c1 | – | inactive | -3.44% (inactive) | – | inactive | – | – | inactive | – | 10.1% (inactive) | inactive |
| CC(C)OC(=O)C(O)(c1ccc(Br)cc1)c1ccc(Br)cc1 | inactive | – | 5.65% (inactive) | – | – | – | – | – | – | – | – |
